Data on 6 molecules can be found in PubChem BioAssay.

Broadly, the inhibition is the change of the read-out against control, counted positive when it falls.

Activity calls are given as the source filed them.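 Rule for the calls, unless noted: active = compounds giving at least 50% inhibition in the cell-based MKP-3 phosphatase rescue imaging test; inactive = the rest.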

Assay [1] in a line: inhibitors of TNFa-induced NFkB p65 translocation, primary screen, imaging, HUVEC, MLSMR starter and 10KST1 sets (AID 438;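 active = inhibition above 20% together with a positive visual image hit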;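 note: compound added about 3h40 before a 20 min TNFalpha stimulation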;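 for inhibition: signal is the nuclear over cytoplasmic p65 intensity ratio per well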). The note with it: HUVEC TNFa-induced p65 nuclear translocation; cell count: measured here: nuclei count (cytotoxicity indicator), at 2.08 µM; inhibition: at 2 µM, stronger effect = higher value, 0% TNFa-plus-vehicle, 100% no-TNFa wells.
The nature of assay [2]: reduction of polyQ htt aggregates in cells – imaging, exon1htt(103Q)mCFP cells, high-content imaging, primary screen (AID 483;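 active = visual image review flags a hit and inhibition of aggregation exceeds 20%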;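 note: compound exposure lasted 3 days before fixation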;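 for nuclei count: percent of the per-plate median nuclei count of sample wells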). The settings on record: exon1htt(103Q)mCFP cell line, aggregate imaging, at 2 µM; inhibition of aggregation: stronger effect = higher value; nuclei count: measured here: cell count, toxicity.
Assay [3] is described as follows: endothelial E-selectin expression blockers – imaging, HUVEC, immunofluorescence, MLSMR starter and 10KST1 sets, primary screen (AID 487;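 active = visually confirmed hit in the image check and inhibition above 20%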;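 for inhibition: signal is fraction of cell area covered by stained E-selectin grains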;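 for nuclei count: 100% = median nuclei count of all wells on the same plate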). The settings on record: HUVEC TNFalpha-induced E-selectin immunofluorescence imaging, at 2 µM; inhibition: stronger effect = higher value; nuclei count: measured here: cell number, toxicity.
Assay [4] in a line: Primary imaging screen for DUSP6 inhibitors that restore phospho-Erk in transfected HeLa cells, chemical complementation (AID 609).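 For inhibition: phospho-Erk level distribution per well compared with pooled transfected vehicle control wells.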 The settings on record: HeLa MKP-3 transfected, phospho-Erk imaging KS statistic, at 10 µM, cells stimulated with TPA for 15 min.
The target in assay [5] is Dual specificity protein phosphatase 6 (Homo sapiens) (UniProt Q16828). The description is as above. The note with it: HeLa MKP-3 transfected, phospho-Erk imaging KS statistic; at 10 µM; stronger effect = higher value; cells stimulated with TPA for 15 min.
Assay [6] concerns the target Voltage-gated potassium channel subunit beta-2 (Rattus norvegicus) (UniProt P62483). The assay can be described thus: inhibitors of rat Kvbeta2 reductase activity – biochemical, NADPH fluorescence, primary screen (AID 622;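 active = fluorescence slope higher than the sample average by over 3 SD, cut at about -0.22 in these data, passing the limit was not always enough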;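 note: slope of raw intensity against log time taken from 70 to 1610 s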). The note with it: recombinant KvBeta, 4-cyanobenzaldehyde reduction, at 10 µM, stronger effect = higher value.
Assay [7] has the same target. The assay can be described thus: enhancers of rat Kvbeta2 NADPH turnover – biochemical, NADPH fluorescence, primary screen (AID 623;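 active = NADPH fluorescence slope more negative than the mean of all samples by about 3 SD, 99.7% confidence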;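 note: fluorescence intensity change per second fitted from 20 to 320 s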). The note with it: Recombinant KvBeta, NADPH fluorescence decrease slope, 10 min; at 10 µM; stronger effect = lower value.
Assay [8] addresses Alpha-2C adrenergic receptor (Homo sapiens) (UniProt P18825). The assay can be described thus: compounds altering alpha2C-coupled GIRK flux – cell-based, HEK293 alpha2C/GIRK1/2, thallium flux, primary screen (AID 624;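 active = fluorescence slope after compound addition differing from the mean of all screened samples at 99.7% confidence, in either direction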;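 note: slope of fluorescence ratio to pre-addition baseline per second over 15 to 24 s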). The settings on record: thallium flux BTC fluorescence, at 10 µM, actives lie on both sides.
The nature of assay [9]: inhibitors of larval lipid processing in zebrafish, primary screen, whole organism, PED6 fluorescence, gall bladder and intestine (AID 686;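 active = a full or partial loss of lipid-probe fluorescence in the fish gall bladder, intestine or both, judged by eye; inactive = no fluorescence loss, or compound toxic to the fish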;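 note: larvae 5 to 7 days old with five fish per well; signal comes from phospholipase A2 cleavage of quenched PED6 carried via bile; overnight exposure to compound and PED6 before scoring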). The settings on record: Zebrafish larvae PED6 lipid processing, fluorescence scoring; screened at 20 µM (by protocol).
Assay [10] can be described thus: loss of swimming-algae plug formation – whole organism, Chlamydomonas reinhardtii, WT vs cilia-less mutant, absorbance, 96-well, primary screen (AID 463189;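 active = inhibition at or above 50% relative to wild type and mutant plate controls; inactive = inhibition below 50%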;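 note: 0% = wild type cc124 cells in DMSO and 100% = ciliumless bld1 mutant cells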). The note with it: Chlamydomonas reinhardtii gravitaxis, OD600 absorbance, 2 days; at 10 µM; stronger effect = higher value.
The nature of assay [11]: blockers of RIG-like receptor reporter activation – cell-based, Sendai virus stimulus, luciferase, 10K MLSCN set, TLR/RLR signaling modifier project, primary screen (AID 602276;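 active = inhibition at or above 50% at 10 µM; inactive = inhibition below 50%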;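 note: firefly luciferase from ISG56 promoter only with Renilla not read in this screen; 0% = Sendai virus plus DMSO and 100% = medium plus DMSO without virus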). The note with it: HEK293 RL24 IRF3 luciferase reporter, at 10 µM, stronger effect = higher value. On the technique in general: In a reporter assay the amount or activity of a reporter protein is the signal.

A short description of assay [12]: TLR3 IRF3 reporter activation blockers – cell-based, poly I:C stimulus, luciferase, 10K MLSCN set, primary screen (AID 602277;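 active = inhibition of the reporter signal at or above 50%; inactive = inhibition below 50%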). The note with it: HEK293-TLR3 RL24 IRF3 luciferase reporter, at 10 µM, stronger effect = higher value.
Setting [13] is: measured here: cell density z-score.
Setting [14] is: measured here: nuclear c-Myc green intensity z-score.
Setting [15] is: measured here: nuclear pErk red intensity z-score, stronger effect = higher value.

Sequence of Voltage-gated potassium channel subunit beta-2 (Rattus norvegicus) (P62483 whole entry, looked up): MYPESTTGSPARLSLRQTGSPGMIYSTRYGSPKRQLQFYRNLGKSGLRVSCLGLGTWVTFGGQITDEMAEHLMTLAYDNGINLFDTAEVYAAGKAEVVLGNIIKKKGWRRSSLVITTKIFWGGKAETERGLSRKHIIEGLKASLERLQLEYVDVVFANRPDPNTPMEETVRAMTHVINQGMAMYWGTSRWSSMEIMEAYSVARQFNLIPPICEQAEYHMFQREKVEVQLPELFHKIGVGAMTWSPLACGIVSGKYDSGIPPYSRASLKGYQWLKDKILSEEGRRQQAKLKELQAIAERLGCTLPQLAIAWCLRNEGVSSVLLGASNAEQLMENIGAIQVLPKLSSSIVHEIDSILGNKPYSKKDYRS
Sequence of Alpha-2C adrenergic receptor (Homo sapiens) (P18825 whole entry, looked up): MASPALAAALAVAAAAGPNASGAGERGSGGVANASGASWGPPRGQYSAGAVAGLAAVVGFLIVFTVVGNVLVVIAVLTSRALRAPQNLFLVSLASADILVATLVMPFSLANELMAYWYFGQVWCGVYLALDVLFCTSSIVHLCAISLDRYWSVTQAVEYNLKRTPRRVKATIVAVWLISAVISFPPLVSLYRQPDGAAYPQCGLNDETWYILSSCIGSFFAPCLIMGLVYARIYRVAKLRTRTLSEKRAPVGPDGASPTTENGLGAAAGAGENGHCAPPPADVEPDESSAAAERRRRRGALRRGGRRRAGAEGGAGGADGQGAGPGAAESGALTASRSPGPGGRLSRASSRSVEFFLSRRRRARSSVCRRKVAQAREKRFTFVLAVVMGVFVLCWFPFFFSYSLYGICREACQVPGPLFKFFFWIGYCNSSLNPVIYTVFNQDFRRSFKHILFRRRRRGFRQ
Sequence of Dual specificity protein phosphatase 6 (Homo sapiens) (Q16828 whole entry, looked up): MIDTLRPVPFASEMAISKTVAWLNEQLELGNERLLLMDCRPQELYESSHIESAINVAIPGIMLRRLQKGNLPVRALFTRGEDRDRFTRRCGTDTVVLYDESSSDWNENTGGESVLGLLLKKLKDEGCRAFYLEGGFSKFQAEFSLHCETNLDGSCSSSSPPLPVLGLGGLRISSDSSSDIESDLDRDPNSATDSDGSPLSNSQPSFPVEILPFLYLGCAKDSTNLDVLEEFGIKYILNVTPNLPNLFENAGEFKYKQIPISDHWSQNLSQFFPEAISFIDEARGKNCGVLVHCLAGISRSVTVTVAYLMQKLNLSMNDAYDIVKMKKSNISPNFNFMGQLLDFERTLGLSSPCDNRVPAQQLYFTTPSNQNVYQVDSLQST

On to `Cc1cccc(N(C)C(=S)Oc2ccc3ccccc3c2)c1`, for which the cell count in assay [1] is 604. Besides, the inhibition in assay [1] is -0.1% (inactive); in [3], -124% (inactive); in assay [5], 5.42% (inactive); in assay [10] it was 97.3% (active); in assay [11], -6.47% (inactive); in [12] it was -10.7% (inactive). For the same molecule, the inhibition of aggregation in [2] was 1.5% (inactive). Further, the nuclei count in assay [2] came out at 115%; in assay [3], 117%. Further, the z-score in assay [4] (setting [13]) is -0.0512; in assay [4] (setting [14]), 0.405; in assay [4] (setting [15]), -0.61. Moreover, the fluorescence slope in [6] was -0.463 (inactive). Moreover, the NADPH fluorescence slope in assay [7] was -2.6e-05 (inactive). The slope in assay [8] is 0.00625 (inactive). The outcome in assay [9] is “active; weak signal in gallbladder and intestine”.

For the molecule `Cc1oc2cc(O)ccc2c(=O)c1-c1cnn(-c2ccccc2)c1`, the cell count in assay [1] turned out to be 454. The inhibition was -6.5% (inactive) in assay [1]; -212% (inactive) in assay [3]; -9.91% (inactive) in assay [5]; 9.82% (inactive) in [10]; 7.89% (inactive) in assay [11]; 0.114% (inactive) in assay [12]. Besides, in assay [2], the inhibition of aggregation is -9% (inactive). The nuclei count turned out to be 102% in assay [2] and 120% in assay [3]. Besides, the z-score in assay [4] (setting [13]) was -0.098; in [4] (setting [14]), -0.0689; in [4] (setting [15]), 0.86. Moreover, the fluorescence slope in [6] is -0.486 (inactive). Further, the NADPH fluorescence slope in [7] was 1.2e-05 (inactive). The slope in [8] is 0.00452 (inactive). Further, the call in [9] was inactive.

For the molecule `CCOC(=O)c1c(C)n(C)c2ccc(OC)c(NC(=O)CCN3CCSCC3)c12`, in assay [1], the cell count was determined as 476. Also, the inhibition in assay [1] was 3% (inactive); in assay [3], -134% (inactive); in assay [5], -9.66% (inactive); in [10], 4.14% (inactive); in [11], 24.4% (inactive); in [12] it was 28.3% (inactive). The inhibition of aggregation in assay [2] was 5.7% (inactive). For the same molecule, the nuclei count in assay [2] came to 112%; in assay [3] it was 114%. Also, the z-score in assay [4] (setting [13]) was -2.21; in assay [4] (setting [14]) it was 0.452; in [4] (setting [15]), 0.641. Further, the fluorescence slope in [6] is -0.464 (inactive). Further, the NADPH fluorescence slope in assay [7] was -6.9e-05 (inactive). For the same molecule, in assay [8], the slope was 0.00572 (inactive). For the same molecule, the outcome in [9] was inactive.

Consider `CCCC(=O)Nc1ncnc2c1ncn2[C@@H]1O[C@@H]2COP(=O)(O)O[C@H]2[C@H]1OC(=O)CCC`, for which the cell count in [1] stood at 447. The inhibition in assay [1] is 15.4% (inactive); in [3], -67.8% (inactive); in [5] it was 21.2% (inactive); in [10] it was 29.3% (inactive); in [11], 18.6% (inactive); in [12] it was 40.7% (inactive). The inhibition of aggregation in assay [2] was 14.3% (inactive). Moreover, the nuclei count turned out to be 96.1% in [2] and 127% in assay [3]. For the same molecule, the z-score in assay [4] (setting [13]) is 0.217; in [4] (setting [14]), 0.395; in assay [4] (setting [15]), 0.177. In [6], the fluorescence slope is -0.511 (inactive). For the same molecule, the NADPH fluorescence slope in assay [7] was -7.6e-06 (inactive). Further, the slope in [8] was 0.00504 (inactive). Also, the molecule was called inactive in [9].

In the case of `NC(Cc1ccc(Oc2ccc(O)cc2)cc1)C(=O)O` (configuration not stated), the cell count in assay [1] turned out to be 563. In addition, the inhibition is -6.8% (inactive) in assay [1]; -19.7% (inactive) in assay [3]; 3.45% (inactive) in assay [5]; -4.82% (inactive) in assay [10]; 11.4% (inactive) in assay [11]; 24.4% (inactive) in assay [12]. In assay [2], the inhibition of aggregation was -8.1% (inactive). Moreover, the nuclei count in [2] and in [3] was 103% in each case. The figures for the z-score in assay [4] (setting [13]), in assay [4] (setting [14]) and in [4] (setting [15]) were -0.271, -1.56 and -0.79, respectively. Besides, the fluorescence slope in assay [6] is -0.495 (inactive). In assay [7], the NADPH fluorescence slope was -5.7e-05 (inactive). Also, the slope in [8] is 0.00414 (inactive). In assay [9], the molecule was classed as inactive.

On to `CCN(CC)S(=O)(=O)c1cccc2c(N(C)C)cccc12`, for which the cell count in assay [1] was found to be 503. Moreover, the inhibition is -2.1% (inactive) in [1]; -84.9% (inactive) in assay [3]; 0.671% (inactive) in assay [5]; 25.1% (inactive) in assay [10]; -4.35% (inactive) in assay [11]; -4.09% (inactive) in assay [12]. Also, the inhibition of aggregation in [2] is 14.8% (inactive). Further, the nuclei count in assay [2] worked out at 95.3%; in assay [3], 128%. Further, the z-score in assay [4] (setting [13]) was 0.324; in assay [4] (setting [14]), -0.162; in assay [4] (setting [15]), 1.65. In assay [6], the fluorescence slope is -0.177 (active). Further, in [7], the NADPH fluorescence slope was -1.3e-05 (inactive). Further, the slope in assay [8] is 0.00311 (inactive). Moreover, in [9], the molecule was classed as inactive.
